Inconclusive results are not listed. Calls of active or inactive are those of the source. The call rests on the fitted dose curve; in most records, active means well fitted inhibition curve with a large enough effect; inconclusive means small, poorly fitted or top-dose-only effect; inactive means flat fitted curve, though single readings scatter.
Assay: BET inhibitor-based combinations targeting novel dependencies in MECOM-rearranged (r) AML: AML-191 cell line (AID 2202236; further: nearly all actives have a fitted effect of over 35% in size)
Settings: AML-191 viability, CellTiter-Glo luminescence, 48 h; series mostly up to 46 µM
Outline: (§1)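 Each compound was tested at eleven concentrations on cells seeded at 500/well. After two days' incubation, ATP-based luminescence reported viability; responses relative to DMSO and blank wells yielded AUC and cell-line-centred Z-AUC.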
In the case of `CCOC(=O)c1ccc(C#Cc2ccc3c(c2)C(C)(C)CCS3)nc1`, the Potency is reported as 8.33 µM (active).
With `O=C1OC2(CCC(C(=O)Nc3ccn(-c4ccccc4F)n3)CC2)c2cnccc21` (stereo unspecified) the Potency was 18.6 µM (active).
With `O=C(NCc1ccccc1)[C@H](Cc1ccccc1)NC(=O)[C@H]1O[C@@H]1C(=O)NCCc1ccc(O)cc1` the Potency was “inactive”.
In the case of `O=C1S/C(=C\c2ccc(OCc3cccc(B(O)O)c3)cc2)C(=O)N1Cc1ccc(F)cc1`, the Potency is reported as 18.6 µM (active).
In the case of `COc1ccc(/C=C\c2cc(OC)c(OC)c(OC)c2)cc1O`, the Potency is reported as 0.0132 µM (active).
With `O=C(c1ccc(Nc2nc(C3CC3)cn3c(-c4cn[nH]c4)cnc23)c(F)c1)N1CCOCC1` the Potency was 20.9 µM (active).
With `COc1ccc2c(c1)CC[C@@H]1[C@@H]2CC[C@]2(C)[C@@H](NCCCCCCN3C(=O)C=CC3=O)CC[C@@H]12` the Potency was “inactive”.
With `COc1cc(=C2C=c3ccccc3=N2)[nH]/c1=C/c1[nH]c(C)cc1C` the Potency was 2.35 µM (active).
For `NC(CO)(CO)CCc1ccc(Sc2cccc(OCc3ccccc3)c2)cc1Cl`, the Potency was 10.5 µM (active).
For `CC[C@@]1(O)C(=O)OCc2c1cc1n(c2=O)Cc2c-1nc1cc(F)c(C)c3c1c2[C@@H](N)CC3`, the Potency was 0.0083 µM (active).
In the case of `Cc1cc(/C=c2/sc3nc4ccccc4n3c2=O)c(C)n1-c1ccccc1`, the Potency is reported as 16.6 µM (active).
In the case of `COc1cc(OC)cc(N2CCN(C(=O)Nc3nc4cc(F)ccc4nc3OC)CC2)c1`, the Potency is reported as 0.934 µM (active).
For `CN(C)C/C=C/C(=O)Nc1cc2c(Nc3ccc(F)c(Cl)c3)ncnc2cc1O[C@H]1CCOC1`, the Potency was 7.42 µM (active).
For `COC(=O)[C@H](CCCN=C(N)N)NS(=O)(=O)c1ccc(C)cc1`, the Potency was “inactive”.
For `O=C(Nc1ccccc1)Nc1ccc(-c2ccc(C(=O)[C@@H]3CCC[C@H]3C(=O)O)cc2)cc1`, the Potency was “inactive”.
With `CC[C@H](CO)Nc1nc(NCc2ccccc2)c2ncn(C(C)C)c2n1` the Potency was 23.5 µM (active).
With `C=CCc1cccc(/C=N/NC(=O)CN2CCN(Cc3ccccc3)CC2)c1O` the Potency was 8.33 µM (active).
In the case of `CCOc1cc(/C=C2/C(=O)N(c3ccccc3)N=C2C)cc(Cl)c1OCC(=O)OC`, the Potency is reported as “inactive”.
For `CCS(=O)(=O)Nc1ccc(Oc2ccc(F)cc2F)c(-c2cn(C)c(=O)c3[nH]ccc23)c1`, the Potency was 0.0742 µM (active).
In the case of `N#Cc1ccc(N(Cc2ccc(Br)cc2)n2cnnc2)cc1`, the Potency is reported as “inactive”.
For `O=C([O-])C[O-].[Pt+2]`, the Potency was “inactive”.
With `CSC[C@H]1CN(Cc2c[nH]c3c(N)ncnc23)C[C@@H]1O` the Potency was “inactive”.
With `COc1nc(OCc2cccc(-c3ccccc3)c2C)ccc1CNCCNC(C)=O` the Potency was 18.6 µM (active).
For `CN(C)CC[C@H](CSc1ccccc1)Nc1ccc(S(=O)(=O)NC(=O)c2ccc(N3CCN(Cc4ccccc4-c4ccc(Cl)cc4)CC3)cc2)cc1[N+](=O)[O-]`, the Potency was 2.35 µM (active).
With `C=CC(=O)N[C@H]1CCOC[C@H]1Nc1ncc2cc(-c3c(Cl)c(OC)cc(OC)c3Cl)ccc2n1` the Potency was “inactive”.
For `COc1ccc(S(=O)(=O)Nc2cc(-c3csc(C#N)c3)ccc2C)cc1`, the Potency was 0.132 µM (active).
In the case of `COc1cc(C)c(/C=C/C(C)=C/C=C/C(C)=C/C(=O)O)c(C)c1C`, the Potency is reported as 1.86 µM (active).

Assay: BET inhibitor-based combinations targeting novel dependencies in MECOM-rearranged (r) AML: AML-194 cell line (AID 2202237; further: nearly all actives have a fitted effect of over 40% in size)
Settings: AML-194 (MECOM-r AML) viability, CellTiter-Glo, 48 h; series mostly up to 46 µM
Outline: as §1
In the case of `CCOC(=O)c1ccc(C#Cc2ccc3c(c2)C(C)(C)CCS3)nc1`, the Potency is reported as “inactive”.
For `O=C(NCc1ccccc1)[C@H](Cc1ccccc1)NC(=O)[C@H]1O[C@@H]1C(=O)NCCc1ccc(O)cc1`, the Potency was “inactive”.
With `CCc1cc(/C(C)=N/OCc2ccc(C3CCCCC3)c(C(F)(F)F)c2)ccc1CN1CC(C(=O)O)C1` the Potency was “inactive”.
For `O=C1S/C(=C\c2ccc(OCc3cccc(B(O)O)c3)cc2)C(=O)N1Cc1ccc(F)cc1`, the Potency was “inactive”.
With `COc1ccc2c(c1)CC[C@@H]1[C@@H]2CC[C@]2(C)[C@@H](NCCCCCCN3C(=O)C=CC3=O)CC[C@@H]12` the Potency was “inactive”.
With `COc1cc(=C2C=c3ccccc3=N2)[nH]/c1=C/c1[nH]c(C)cc1C` the Potency was 5.9 µM (active).
With `NC(CO)(CO)CCc1ccc(Sc2cccc(OCc3ccccc3)c2)cc1Cl` the Potency was 9.34 µM (active).
For `CC[C@@]1(O)C(=O)OCc2c1cc1n(c2=O)Cc2c-1nc1cc(F)c(C)c3c1c2[C@@H](N)CC3`, the Potency was 0.0037 µM (active).
With `CC#Cc1cncc(-c2ccc3c(c2)[C@@]2(N=C(C)C(N)=N2)C2(CCC(OC)CC2)C3)c1` (stereo partly specified) the Potency was “inactive”.
With `COc1cc(OC)cc(N2CCN(C(=O)Nc3nc4cc(F)ccc4nc3OC)CC2)c1` the Potency was 1.05 µM (active).
For `CN(C)C/C=C/C(=O)Nc1cc2c(Nc3ccc(F)c(Cl)c3)ncnc2cc1O[C@H]1CCOC1`, the Potency was 7.42 µM (active).
For `CN1C/C=C/CCOc2cccc(c2)-c2ccnc(n2)Nc2cccc(c2)C1`, the Potency was 0.372 µM (active).
In the case of `CCN(C(=O)c1ccccc1OC)c1cc2c(cc1N1CCNC[C@H]1C)n(C)c(=O)n2C`, the Potency is reported as “inactive”.
With `COC(=O)[C@H](CCCN=C(N)N)NS(=O)(=O)c1ccc(C)cc1` the Potency was “inactive”.
For `O=C(Nc1ccccc1)Nc1ccc(-c2ccc(C(=O)[C@@H]3CCC[C@H]3C(=O)O)cc2)cc1`, the Potency was “inactive”.
With `O=c1sn(-c2cccc3ccccc23)c(=O)n1Cc1ccccc1` the Potency was 14.8 µM (active).
In the case of `C[C@@H](Oc1ccc2[nH]nc(/C=C/c3cnn(CCO)c3)c2c1)c1c(Cl)cncc1Cl`, the Potency is reported as 0.934 µM (active).
With `C/C=C/C/C=C/CCC(=O)[C@H]1O[C@H]1C(N)=O` the Potency was 26.3 µM (active).
In the case of `C=CCc1cccc(/C=N/NC(=O)CN2CCN(Cc3ccccc3)CC2)c1O`, the Potency is reported as 14.8 µM (active).
For `CCOc1cc(/C=C2/C(=O)N(c3ccccc3)N=C2C)cc(Cl)c1OCC(=O)OC`, the Potency was “inactive”.
In the case of `CCS(=O)(=O)Nc1ccc(Oc2ccc(F)cc2F)c(-c2cn(C)c(=O)c3[nH]ccc23)c1`, the Potency is reported as 0.0833 µM (active).
For `N#Cc1ccc(N(Cc2ccc(Br)cc2)n2cnnc2)cc1`, the Potency was “inactive”.
For `O=C([O-])C[O-].[Pt+2]`, the Potency was “inactive”.
With `CSC[C@H]1CN(Cc2c[nH]c3c(N)ncnc23)C[C@@H]1O` the Potency was “inactive”.
For `COc1nc(OCc2cccc(-c3ccccc3)c2C)ccc1CNCCNC(C)=O`, the Potency was 26.3 µM (active).
In the case of `CN(C)CC[C@H](CSc1ccccc1)Nc1ccc(S(=O)(=O)NC(=O)c2ccc(N3CCN(Cc4ccccc4-c4ccc(Cl)cc4)CC3)cc2)cc1[N+](=O)[O-]`, the Potency is reported as 1.86 µM (active).
For `C=CC(=O)N[C@H]1CCOC[C@H]1Nc1ncc2cc(-c3c(Cl)c(OC)cc(OC)c3Cl)ccc2n1`, the Potency was “inactive”.
With `COc1ccc(S(=O)(=O)Nc2cc(-c3csc(C#N)c3)ccc2C)cc1` the Potency was 0.332 µM (active).
In the case of `COc1cc(C)c(/C=C/C(C)=C/C=C/C(C)=C/C(=O)O)c(C)c1C`, the Potency is reported as “inactive”.

Source: PubChem BioAssay (NCATS)
Potency means the concentration at half of the fitted maximal effect.
